Reference: PubChem BioAssay AID1159580 (chemical genetic matrix, 2015)
Among all 5,500 compounds or so, about 2,000 (36%) were called active. Another 18% or so got no clear call; they are omitted. Cut-off read from the data, not from the text of the source: active = normalized growth mostly below about 0.91 (no sharp cut-off); inconclusive = no clear call, values can overlap the other calls; inactive = mostly above about 0.92. This is one part of the list.

Test: chemical genetic growth profiling, strain panel (AID 1159580);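 note: tested at 20 µM; growth read once vehicle control cultures reached saturation at 30 °C; 1 = growth at the plate median or of vehicle wells; lower values mean less growth of the strain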
Details: S. cerevisiae deletion strains, growth OD

Measured: normalized growth

COc1ccc(-c2c(O)c3cc4c(c(CC=C(C)C)c3oc2=O)OC(C)(C)CC4)cc1
inactive: locus YBR021W, strain FUR4, active compounds read low 1.01 | locus YBR229C, strain ROT2, active compounds read low 0.996 | locus YCL029C, strain bik1, active compounds read low 1.02 | locus YDL035C, strain GPR1, active compounds read low 1.01 | locus YDL074C, strain BRE1, active compounds read low 1.03 | locus YDL101C, strain DUN1, active compounds read low 1.01 | locus YDL185W, strain tfp1, active compounds read low 1.03 | locus YDL192W, strain arf1, active compounds read low 1.03 | locus YDR101C, strain arx1, active compounds read low 1.01 | locus YDR150W, strain NUM1, active compounds read low 1.01 | locus YDR162C, strain NBP2, active compounds read low 0.993 | locus YDR318W, strain mcm21, active compounds read low 1.01 | locus YDR388W, active compounds read low 1.02 | locus YDR502C, strain sam2, active compounds read low 1.02 | locus YEL061C, strain CIN8, active compounds read low 1.01 | locus YER110C, active compounds read low 1.03 | locus YER155C, strain BEM2, active compounds read low 1.01 | locus YER167W, strain BCK2, active compounds read low 1.01 | locus YGL078C, strain dbp3, active compounds read low 1.01 | locus YGL086W, strain mad1, active compounds read low 1.03 | locus YGL248W, strain PDE1, active compounds read low 1 | locus YGR078C, strain PAC10, active compounds read low 1.01 | locus YGR135W, strain pre9, active compounds read low 1.03 | locus YGR229C, strain SMI1, active compounds read low 1.02 | locus YGR252W, strain gcn5, active compounds read low 1.02 | locus YHR030C, strain SLT2, active compounds read low 1.01 | locus YHR079C, strain IRE1 (second series), active compounds read low 1.01 | locus YHR094C, strain hxt1, active compounds read low 1.02 | locus YHR129C, strain ARP1, active compounds read low 1.01 | locus YHR200W, strain rpn10, active compounds read low 1 | locus YIL066C, strain RNR3, active compounds read low 1.01 | locus YIL073C, strain SPO22, active compounds read low 1.06 | locus YIL125W, strain kgd1, active compounds read low 1.02 | locus YIR030C, strain dcg1, active compounds read low 1.01 | locus YJL095W, strain BCK1, active compounds read low 1.01 | locus YJL134W, strain LCB3, active compounds read low 1.01 | locus YJL168C, strain set2, active compounds read low 1.02 | locus YJL187C, strain SWE1 (second series), active compounds read low 1.01 | locus YJR043C, strain POL32, active compounds read low 1.01 | locus YKL009W, strain mrt4, active compounds read low 1.11 | locus YKL068W, active compounds read low 1.01 | locus YKL085W, strain MDH1 (second series), active compounds read low 1.01 | locus YKL085W, strain MDH1, active compounds read low 1.01 | locus YKL190W, strain CNB1, active compounds read low 1 | locus YKR001C, strain vps1, active compounds read low 1.02 | locus YLR039C, strain RIC1, active compounds read low 1.02 | locus YLR058C, strain SHM2, active compounds read low 1.01 | locus YLR102C, strain apc9, active compounds read low 1.01 | locus YLR262C, strain YPT6, active compounds read low 1.07 | locus YLR268W, strain sec22, active compounds read low 1.02 | locus YLR330W, strain CHS5, active compounds read low 1.02 | locus YLR342W, strain FKS1 (second series), active compounds read low 1.02 | locus YLR371W, strain rom2, active compounds read low 1.02 | locus YLR418C, strain cdc73, active compounds read low 1.01 | locus YML016C, strain PPZ1, active compounds read low 1.01 | locus YML032C, strain rad52, active compounds read low 1.02 | locus YML124C, strain tub3, active compounds read low 1.01 | locus YMR078C, strain ctf18, active compounds read low 1.02 | locus YMR223W, strain ubp8, active compounds read low 1.01 | locus YMR263W, strain SAP30, active compounds read low 1.01 | locus YMR307W, strain GAS1, active compounds read low 1.08 | locus YNL067W, strain RPL9B, active compounds read low 1.01 | locus YNL128W, strain TEP1, active compounds read low 1 | locus YNL153C, strain GIM3, active compounds read low 1 | locus YNL233W, strain BNI4, active compounds read low 1 | locus YNL250W, strain rad50, active compounds read low 1.02 | locus YNL271C, strain bni1, active compounds read low 1.01 | locus YNL298W, strain CLA4, active compounds read low 1.01 | locus YNL307C, strain MCK1, active compounds read low 1.02 | locus YNR052C, strain pop2, active compounds read low 1.02 | locus YOL006C, strain TOP1, active compounds read low 1.17 | locus YOL012C, strain htz1 1.44 | locus YOL147C, strain pex11, active compounds read low 1 | locus YOR061W, strain CKA2, active compounds read low 1 | locus YOR069W, strain VPS5, active compounds read low 1.01 | locus YOR136W, strain idh2, active compounds read low 1.02 | locus YOR144C, strain elg1, active compounds read low 0.999 | locus YOR184W, strain ser1, active compounds read low 0.993 | locus YOR316C, strain cot1, active compounds read low 1.02 | locus YPL241C, strain CIN2, active compounds read low 1.01 | locus YPR119W, strain clb2, active compounds read low 1.02 | locus YPR141C, strain kar3, active compounds read low 1.02 | locus YPR163C, strain tif3, active compounds read low 1.01 | locus YPR167C, strain met16, active compounds read low 1.01 | strain wtn01, active compounds read low 1.01
